These results are taken from PubChem BioAssay (Tox21).

Experiment [1] concerns the target Thyrotropin receptor (Homo sapiens) (UniProt P16473). Put plainly: qHTS assay to identify small molecule antagonists of the thyroid stimulating hormone receptor (TSHR) signaling pathway (AID 1259385; calls by dose curve; also: nearly all actives have a fitted effect of over 20% in size; also: potency is read from the fitted curve at half-maximal effect). In outline: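 TSHR-HEK293 cells were plated and held 18 h at 37C/5% CO2, then given compound plus Ro20-1724 and stimulated with TSH at 1.5 ng/mL final. After 30 min at room temperature, cAMP was detected with cAMP-d2/anti-cAMP-cryptate (1 h) by fluorescence.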
For orientation: In qHTS, concentration-response curves come from the screen itself.

Experiment [2] is described as follows: qHTS assay to identify small molecule agonists of the estrogen receptor alpha (ER-alpha) signaling pathway in the presence of an antagonist - cell viability counter screen (AID 1259386).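 Also: series mostly up to about 92 µM; cells exposed to compounds for 22 h at 37 °C before the viability read; nearly all actives have a fitted effect of over 30% in size.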 In outline: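 Fluorescent CellTiter-Fluor viability signal from VM7Luc4E2 cells, with the reagent added during the final hour of a 22hr compound exposure at 37C in the presence of 10.0nM ICI-182,780.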

For experiment [3], the target named is Progesterone receptor (Homo sapiens) (UniProt P06401). Description: qHTS assay to identify small molecule agonists of the progesterone receptor (PR) signaling pathway (AID 1346784; calls by dose curve; also: nearly all actives have a fitted effect of over 30% in size). In outline:
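The screen uses PR-UAS-bla HEK 293T cells in charcoal-stripped serum (2%). Compounds are applied for 16 hr at 37C after a 6 hr pre-incubation, and reporter activity is detected with a FRET beta-lactamase substrate after 2 hr at room temperature.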

Experiment [4] shares this target. Put plainly: qHTS assay to identify small molecule antagonists of the progesterone receptor (PR) signaling pathway (AID 1346795; active = well fitted inhibition curve with a large enough effect in the signal ratio in the repeat runs, not every such curve was filed as active; the % refers to the signal ratio). In outline:
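After 6 hr plating at 37C in 2% stripped-serum medium, PR-UAS-bla HEK293T cells got compounds, then 1 nM R5020. Sixteen hours later, LiveBLAzer substrate was applied for 2 hr at room temperature and fluorescence was recorded.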

Experiment [5] in a line: qHTS assay to identify small molecule antagonists of the progesterone receptor (PR) signaling pathway - cell viability counter screen (AID 1346798). Also: series mostly up to about 92 µM; nearly all actives have a fitted effect of over 50% in size. In short, it runs like this:
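Viability was determined by ATP-based luminescence (CellTiter-Glo) in PR-UAS-bla HEK293T cells cultured in 2% charcoal-stripped serum and incubated 16 hr with compounds under R5020 stimulation.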

The nature of experiment [6]: qHTS assay to identify small molecule agonists of the progesterone receptor (PR) signaling pathway - cell viability counter screen (AID 1346799; calls by dose curve; also: nearly all actives have a fitted effect of over 45% in size). In short, it runs like this: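 Viability was scored by ATP luminescence (CellTiter-Glo, 30 min, room temperature) in the same wells used for the reporter readout, after 16 hr compound exposure of PR-UAS-bla HEK293T cells.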

Experiment [7] can be described thus: qHTS assay to identify small molecule antagonists of the TGF-beta/Smad signaling pathway - cell viability counter screen (AID 1346824). Also: nearly all actives have a fitted effect of over 50% in size. In outline:
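SBE-bla HEK 293T cells were plated overnight at 37 C, then given compounds in DMSO plus TGF-beta1 (added as 0.25 ng/mL solution) for 5 hr. After the bla read, CellTiter-Glo was added to the same wells and luminescence read after 30 min at room temperature.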

Experiment [8] in a line: qHTS assay to identify small molecule agonists of the TGF-beta/Smad signaling pathway - cell viability counter screen (AID 1346829). Also: top concentration of the series differs between compounds; nearly all actives have a fitted effect of over 45% in size. In short, it runs like this: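 CellTiter-Glo luminescence readout; SBE-bla HEK 293T cells, overnight plating, compound 5 hr at 37 C/5% CO2, then bla substrate 2 hr RT, then CellTiter-Glo 30 min RT.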
Experiment [9] is described as follows: qHTS assay to identify small molecule agonists of the TGF-beta/Smad signaling pathway (AID 1346859; active = well fitted activation curve with a large enough effect in the signal ratio in the repeat runs, not every such curve was filed as active; the % refers to the signal ratio; also: series mostly up to about 77 µM). In outline:
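Dual-wavelength fluorescence (460/530 nm emission) quantified beta-lactamase expression under the Smad binding element in HEK 293T cells following 5 hr compound treatment at 37 C.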

The target of experiment [10] is Thyrotropin-releasing hormone receptor (Homo sapiens) (UniProt P34981). Description: qHTS assay to identify small molecule antagonists of the thyrotropin-releasing hormone receptor (TRHR) signaling pathway (AID 1346877; active = well fitted inhibition curve with a large enough effect in the repeat runs, not every such curve was filed as active; also: series mostly up to about 51 µM). In outline:
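In this cell-based calcium flux format, HEK293 cells expressing TRHR received test compound for 5 min before the agonist TRH (1 nM final). Dye loading lasted 2 h at 37 °C.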

Experiment [11] has the same target. Description: qHTS assay to identify small molecule agonists of the thyrotropin-releasing hormone receptor (TRHR) signaling pathway (AID 1346891; calls by dose curve; also: series mostly up to about 58 µM). In short, it runs like this: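 Kinetic fluorescence (3 min, 1 s intervals) reported intracellular calcium after compound transfer onto TRHR-Hek293 cells pre-loaded with dye for 2 h at 37 °C.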
Experiment [12] can be described thus: Human pregnane X receptor (PXR) small molecule agonists, qHTS cell viability counter screen (AID 1346977). Also: nearly all actives have a fitted effect of over 50% in size. In short, it runs like this:
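HepG2 cells stably carrying the PXR-Luc reporter are cultured with 5% charcoal-stripped FBS and treated with compounds for 24hr. CellTiter-Fluor is added at 23hr and fluorescence is read after 1hr.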

Experiment [13] in a line: Caspase-3/7 induction in CHO-K1 cells by small molecules, qHTS cell viability counter screen (AID 1346979). Also: nearly all actives have a fitted effect of over 35% in size. In short, it runs like this:
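Seeding: 1,500 CHO-K1 cells/well. Rest: 5hr, 37C. Treatment: compounds in DMSO, 16hr. Read: CellTiter-Fluor, 1hr, fluorescence.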

Experiment [14] can be described thus: Caspase-3/7 induction in CHO-K1 cells by small molecules, qHTS assay (AID 1346980). Also: nearly all actives have a fitted effect of over 15% in size. In short, it runs like this:
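Wild-type cells were seeded at 1,500 per well and settled 5 hr at 37 C, 5% CO2, then exposed to DMSO-dissolved compounds for 17 hr. Caspase-Glo 3/7 reagent was added, and luminescence was read after 30min at room temperature.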

Experiment [15] can be described thus: Caspase-3/7 induction in HepG2 cells by small molecules, qHTS cell viability counter screen (AID 1346981). Also: series mostly up to about 92 µM; nearly all actives have a fitted effect of over 30% in size. In outline: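 Counter screen for cytotoxicity: HepG2 exposed 16 hr to compounds, then CellTiter-Fluor viability signal (fluorescence, 1 hr reagent incubation).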
Experiment [16] has as its target Nuclear receptor subfamily 1 group I member 2 (Homo sapiens) (UniProt O75469). Description: Human pregnane X receptor (PXR) small molecule agonists, qHTS assay (AID 1346982). Also: nearly all actives have a fitted effect of over 35% in size. In outline:
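Luminescence (ONE-Glo, 30 min RT) after 24 hr compound exposure of PXR-Luc HepG2 cells; cells rested 5 hr post-plating in 5% charcoal-stripped FBS medium.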

The target in experiment [17] is Nuclear receptor subfamily 1 group I member 2 (Rattus norvegicus) (UniProt Q9R1A7). Put plainly: Rat pregnane X receptor (rPXR) activation by small molecules, qHTS assay (AID 1346983). Also: nearly all actives have a fitted effect of over 20% in size. Conditions: rPXR luciferase reporter cells, One-Glo luminescence, 24 h; stronger effect = higher value. In outline: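 Cell-based rPXR luciferase reporter assay, 2,000 cells per well, rested 5hr at 37 C before compound addition in DMSO, then 24 hr at 37 C. One-Glo reagent was added and luminescence read after 30 min at room temperature.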
Chain of Nuclear receptor subfamily 1 group I member 2 (Rattus norvegicus) (Q9R1A7 whole entry, looked up): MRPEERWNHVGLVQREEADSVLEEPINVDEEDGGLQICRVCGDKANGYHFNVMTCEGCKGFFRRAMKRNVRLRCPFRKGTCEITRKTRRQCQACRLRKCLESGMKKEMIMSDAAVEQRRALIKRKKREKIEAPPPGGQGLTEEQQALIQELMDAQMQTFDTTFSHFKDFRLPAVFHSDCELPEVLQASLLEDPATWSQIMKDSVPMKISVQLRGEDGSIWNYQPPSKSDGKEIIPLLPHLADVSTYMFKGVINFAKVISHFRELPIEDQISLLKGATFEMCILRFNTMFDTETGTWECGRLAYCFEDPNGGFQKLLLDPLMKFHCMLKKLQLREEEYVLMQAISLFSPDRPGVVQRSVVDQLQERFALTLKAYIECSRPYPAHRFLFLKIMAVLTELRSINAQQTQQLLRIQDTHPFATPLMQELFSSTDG

Experiment [18] concerns the target Nuclear receptor subfamily 1 group I member 2 (Homo sapiens) (UniProt O75469). Put plainly: Human pregnane X receptor (PXR) activation by small molecules, qHTS assay (AID 1346985). Also: nearly all actives have a fitted effect of over 40% in size. In outline:
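DPX-2 cells (HepG2 co-transfected with a PXR response element and a CYP3A4-promoter luciferase construct) were seeded at 2,000 per well, rested 5 hr at 37C, then exposed to DMSO-dissolved compounds for 24 hr. Activation was read as luciferase luminescence.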

Experiment [19] is described as follows: Caspase-3/7 induction in HepG2 cells by small molecules, qHTS assay (AID 1346978). Also: nearly all actives have a fitted effect of over 15% in size. In outline: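 Wild-type HepG2 cells (2,000/well) were settled 5 h at 37 C, 5% CO2, then exposed to compounds in DMSO for 17 h. Caspase-3/7 activity was read by luminescence 30 min after adding Caspase-Glo 3/7 reagent at room temperature.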
Experiment [20] deals with Nuclear receptor subfamily 1 group I member 2 (Homo sapiens) (UniProt O75469). Put plainly: CYP3A4 induction through human pregnane X receptor (PXR) by small molecules, qHTS assay (AID 1346984). Also: nearly all actives have a fitted effect of over 40% in size. In short, it runs like this:
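DPX-2 reporter cells; 24h cpd, 37C; Luciferin-IPA 3uM final x3h; One-Glo 30 min RT; lumi read.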

A number with no mark means an inactive call. Results filed as inconclusive are left out. Active and inactive are the calls of the source. Unless noted, calls follow the shape of the dose curve; as a rule, active = well fitted curve in the direction sought with a large enough effect in the repeat runs; inconclusive = weak or mixed curves; inactive = no such curve, though single readings can be large; an effect the other way counts as inactive or inconclusive.
% is scaled to controls: 0 for no effect and ±100 for the full control effect.

Chain of Nuclear receptor subfamily 1 group I member 2 (Homo sapiens) (O75469 whole entry, looked up): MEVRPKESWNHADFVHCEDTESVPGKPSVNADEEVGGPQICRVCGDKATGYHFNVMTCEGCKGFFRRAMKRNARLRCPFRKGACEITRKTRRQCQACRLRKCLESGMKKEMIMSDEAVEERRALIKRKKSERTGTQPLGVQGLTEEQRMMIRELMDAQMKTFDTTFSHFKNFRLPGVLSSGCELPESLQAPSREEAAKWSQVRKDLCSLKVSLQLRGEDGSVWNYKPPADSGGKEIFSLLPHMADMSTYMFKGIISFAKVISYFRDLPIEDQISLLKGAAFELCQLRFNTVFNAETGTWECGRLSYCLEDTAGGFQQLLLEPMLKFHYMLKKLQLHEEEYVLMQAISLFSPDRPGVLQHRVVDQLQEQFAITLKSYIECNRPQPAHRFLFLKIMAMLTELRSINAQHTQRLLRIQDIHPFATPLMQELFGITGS
Chain of Thyrotropin-releasing hormone receptor (Homo sapiens) (P34981 whole entry, looked up): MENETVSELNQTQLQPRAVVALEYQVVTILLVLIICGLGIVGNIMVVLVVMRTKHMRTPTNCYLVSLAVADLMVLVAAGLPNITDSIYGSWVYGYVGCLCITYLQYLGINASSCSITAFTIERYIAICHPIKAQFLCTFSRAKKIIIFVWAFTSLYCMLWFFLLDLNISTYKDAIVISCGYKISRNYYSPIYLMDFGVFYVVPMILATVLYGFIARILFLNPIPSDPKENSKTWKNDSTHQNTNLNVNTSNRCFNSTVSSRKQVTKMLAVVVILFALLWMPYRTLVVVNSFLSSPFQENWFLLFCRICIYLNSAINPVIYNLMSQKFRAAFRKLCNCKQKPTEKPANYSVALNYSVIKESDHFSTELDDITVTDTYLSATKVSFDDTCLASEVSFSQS
Chain of Progesterone receptor (Homo sapiens) (P06401 whole entry, looked up): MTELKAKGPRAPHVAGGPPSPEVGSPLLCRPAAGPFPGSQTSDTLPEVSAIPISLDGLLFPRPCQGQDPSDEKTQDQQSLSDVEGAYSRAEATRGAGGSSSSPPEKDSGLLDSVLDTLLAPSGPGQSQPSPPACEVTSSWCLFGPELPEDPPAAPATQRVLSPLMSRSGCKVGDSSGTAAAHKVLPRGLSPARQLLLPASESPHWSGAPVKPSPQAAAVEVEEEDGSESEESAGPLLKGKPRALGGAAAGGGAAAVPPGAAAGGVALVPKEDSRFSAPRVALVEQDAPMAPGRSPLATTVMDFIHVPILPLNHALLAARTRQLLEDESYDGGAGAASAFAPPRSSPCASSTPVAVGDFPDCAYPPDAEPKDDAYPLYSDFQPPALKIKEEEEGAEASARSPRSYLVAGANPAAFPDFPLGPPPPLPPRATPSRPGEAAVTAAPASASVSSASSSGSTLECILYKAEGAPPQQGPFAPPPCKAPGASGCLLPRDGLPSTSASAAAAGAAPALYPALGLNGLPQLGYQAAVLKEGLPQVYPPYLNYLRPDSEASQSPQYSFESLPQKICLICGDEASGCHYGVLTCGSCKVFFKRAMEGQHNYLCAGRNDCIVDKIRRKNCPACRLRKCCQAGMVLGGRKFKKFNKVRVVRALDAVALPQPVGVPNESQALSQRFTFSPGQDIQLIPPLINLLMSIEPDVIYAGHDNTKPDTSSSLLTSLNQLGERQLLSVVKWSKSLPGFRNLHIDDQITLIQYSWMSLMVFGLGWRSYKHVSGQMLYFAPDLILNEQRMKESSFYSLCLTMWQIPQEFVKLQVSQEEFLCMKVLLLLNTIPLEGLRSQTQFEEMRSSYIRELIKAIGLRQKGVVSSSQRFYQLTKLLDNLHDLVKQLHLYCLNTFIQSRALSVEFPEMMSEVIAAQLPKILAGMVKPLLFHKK
Chain of Thyrotropin receptor (Homo sapiens) (P16473 whole entry, looked up): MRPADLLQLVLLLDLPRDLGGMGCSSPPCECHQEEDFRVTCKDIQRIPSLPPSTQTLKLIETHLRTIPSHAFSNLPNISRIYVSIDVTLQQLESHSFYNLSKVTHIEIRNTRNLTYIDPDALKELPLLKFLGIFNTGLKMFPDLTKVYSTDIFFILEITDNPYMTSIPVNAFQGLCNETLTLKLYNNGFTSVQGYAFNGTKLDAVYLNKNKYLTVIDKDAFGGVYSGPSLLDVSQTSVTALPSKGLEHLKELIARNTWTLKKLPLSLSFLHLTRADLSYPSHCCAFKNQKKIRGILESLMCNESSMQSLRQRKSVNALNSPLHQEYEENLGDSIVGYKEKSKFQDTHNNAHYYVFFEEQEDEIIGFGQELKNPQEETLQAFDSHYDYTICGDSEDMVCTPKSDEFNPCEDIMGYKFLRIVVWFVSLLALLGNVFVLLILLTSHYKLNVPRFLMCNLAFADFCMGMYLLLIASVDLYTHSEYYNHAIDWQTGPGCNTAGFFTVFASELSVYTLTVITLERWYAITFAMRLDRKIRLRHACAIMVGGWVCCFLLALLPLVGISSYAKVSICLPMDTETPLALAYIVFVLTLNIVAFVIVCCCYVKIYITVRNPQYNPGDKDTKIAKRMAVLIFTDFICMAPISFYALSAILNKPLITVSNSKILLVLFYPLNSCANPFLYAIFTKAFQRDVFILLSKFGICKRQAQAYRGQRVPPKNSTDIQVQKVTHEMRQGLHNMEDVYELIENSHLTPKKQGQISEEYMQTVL

For `CCOC(=O)[C@H](CCc1ccccc1)N[C@@H](C)C(=O)N1[C@H](C(=O)O)C[C@@H]2CCC[C@@H]21`, the Potency entry in experiment [1], in experiment [2], in experiment [3], in experiment [4], in experiment [5] and in experiment [6] was “inactive” throughout. Further, the Potency result in experiment [7], in experiment [12], in [13], in [15], in experiment [16] and in experiment [18] was “inactive” throughout. The compound was classed as inactive in [8], in experiment [9], in experiment [10], in experiment [11] and in experiment [14]. In addition, the max activation in experiment [17] was -3.39%.

On to `CCN(CC)CCNC(=O)c1cc(S(C)(=O)=O)ccc1OC`, for which the Potency entry in experiment [1], in experiment [2], in experiment [3], in experiment [4], in [5] and in [6] was “inactive” throughout. The Potency entry in [7], in experiment [19], in experiment [15], in experiment [16], in [20] and in experiment [18] was “inactive” each time. Besides, the result in experiment [8], in [9], in experiment [10], in [11] and in [14] was inactive. Besides, the max activation in [17] is -2.45%.

As for `C=CCS(=O)(=O)O`, the Potency entry in [1], in experiment [2], in [5], in experiment [6], in experiment [7] and in experiment [19] was “inactive” each time. The Potency entry in [13] and in experiment [15] was “inactive” throughout. Moreover, the compound was called inactive in [8], in [9], in experiment [10], in [11] and in experiment [14].

Consider `CC(C)(O)C(=O)c1ccccc1`, for which the Potency entry in experiment [1], in experiment [2], in experiment [4], in experiment [5], in experiment [6] and in [7] was “inactive” throughout. The Potency entry in experiment [19], in experiment [13], in experiment [15] and in [16] was “inactive” in each case. Besides, the call in [8], in experiment [9], in experiment [10], in [11] and in experiment [14] was inactive.

`CCCCOCCOCCOCc1cc2c(cc1CCC)OCO2`: in experiment [1], the Potency is 23.7 µM (active). The Potency entry in [2], in experiment [5], in experiment [6], in experiment [7], in [12] and in [19] was “inactive” each time. For the same compound, the Potency result in experiment [13] and in experiment [15] was “inactive” in each case. Besides, the compound was classed as inactive in experiment [8], in experiment [9], in [10], in experiment [11] and in [14]. Further, the max activation in [17] was -0.229%.

Regarding `Nc1ccc(S(=O)(=O)Nc2ccnn2-c2ccccc2)cc1`, the activity change, negative = inhibition in experiment [1] is 0.942% [at 19 µM]. The activity change, negative = cytotoxicity is 1.05% [at 19 µM] in [2]; -4.95% [at 19 µM] in [6]; 13.7% [at 15.8 µM] in [8]; -0.0622% [at 19 µM] in [12]; -0.388% [at 19 µM] in experiment [15]. The Potency entry in [4], in experiment [5], in [13], in [20] and in [18] was “inactive” each time. Also, the viability change, negative = cytotoxic in experiment [7] is 6.26% [at 15.8 µM]. Besides, the activation in experiment [9] was -0.937% [at 15.8 µM]; in [11] it was -0.182% [at 11.8 µM]; in experiment [16], -6.08% [at 19 µM]. Also, the activity, negative = inhibition in experiment [10] is 2.52% [at 10.5 µM]. In experiment [19], the caspase activation was 0.58% [at 19 µM]. In [14], the caspase-3/7 activation is 1.89% [at 19 µM]. In experiment [17], the max activation is 8.45%.

Turning to `C[C@H]1C[C@@H](O)CC(C)(C)C1`, the Potency entry in experiment [1], in [2], in experiment [4], in experiment [5], in experiment [7] and in experiment [12] was “inactive” in each case. The Potency result in experiment [19], in experiment [13], in experiment [15] and in [16] was “inactive” in each case. Moreover, the result in [8], in experiment [9], in experiment [10], in experiment [11] and in experiment [14] was inactive.
